IP6K1 inh = blocks human inositol hexakisphosphate kinase 1; Q92551; IP6K1 kinase, ADP-Glo luminescence, 2 h; stronger effect = lower value; activity change, % (series mostly up to about 58 µM); 0.81% of 140,000 active; in the data active means activity change below about -25%; further: on the % scale 0 is the no-effect control and ±100 the full control effect
Target sequence (Q92551 whole entry, looked up): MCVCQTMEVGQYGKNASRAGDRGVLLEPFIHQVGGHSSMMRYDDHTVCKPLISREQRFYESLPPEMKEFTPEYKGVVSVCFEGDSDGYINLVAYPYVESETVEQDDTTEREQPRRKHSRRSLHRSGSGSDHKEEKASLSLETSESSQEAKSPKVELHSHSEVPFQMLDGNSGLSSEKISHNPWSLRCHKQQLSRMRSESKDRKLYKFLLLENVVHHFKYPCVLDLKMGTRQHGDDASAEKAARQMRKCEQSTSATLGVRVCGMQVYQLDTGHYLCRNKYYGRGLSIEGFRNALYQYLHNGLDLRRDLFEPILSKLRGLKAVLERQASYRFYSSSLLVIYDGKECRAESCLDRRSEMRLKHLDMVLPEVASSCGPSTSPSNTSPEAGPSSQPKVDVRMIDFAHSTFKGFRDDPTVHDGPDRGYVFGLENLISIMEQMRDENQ
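ADP-Glo luminescence measures ADP made by human IP6K1 during a 2 h RT reaction with ATP/IP6 (mix at 1.3 mM/130 uM); top library doses 57.5 and 19.1 uM final.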
KDM5B inhibitor = KDM5B demethylase inhibition; Q9UGL1; KDM5B demethylase, FDH-coupled NADH fluorescence (FDH is formaldehyde dehydrogenase); Potency, µM (series often up to 57.7 µM), usual class: inhibitors; 2.6% of 220,000 active; AID 1347165; further: potency means the concentration at half of the fitted maximal effect; 0% is about no effect; nearly all actives have a fitted effect of over 70% in size
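KDM5BΔAP (200 nM final) in 50 mM HEPES pH 7.5, 0.01% Tween-20 was preincubated 10 min at RT with compound over a concentration range. Substrate mix (H3K4me3 12.5 µM, α-KG 25 µM, Fe²⁺, ascorbate, NAD⁺, FDH) was added, and NADH fluorescence change over 30 min gave dose-response curves.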
IP6K1 conf = human IP6K1 inhibition, confirmatory; shares compounds with IP6K1 inh; recombinant IP6K1 kinase, ADP-Glo luminescence, 2 h; Potency, µM (top dose mostly 49 µM), for the others: at the highest dose activity change, negative = inhibition, usual class: inhibitors; 13% of 1,200 active; AID 1645852; further: potency means the concentration at half of the fitted maximal effect; on the % scale 0 is the no-effect control and ±100 the full control effect; nearly all actives have a fitted effect of over 65% in size
Starred values were filed as active, the others as inactive; i = inactive; u = inconclusive; x = not tested or not shown. This is a sample that favours compounds with a hit; in the whole collection about 2.8% have one here. Unless noted, the call rests on the fitted dose curve; in most records, active means well fitted inhibition curve with a large enough effect; inconclusive means small, poorly fitted or top-dose-only effect; inactive means no such curve, though single readings can be large or run the other way.

SMILES	IP6K1 inh	KDM5B inhibitor	IP6K1 conf
CC(C)Cn1c(=O)c(C(=O)NCCCc2ccccc2)nc2cccnc21	16	x	x
COc1ccc(-c2ccnc(N[C@H]3CO[C@H]4[C@@H]3OC[C@@H]4NC(=O)c3ccc(C)cc3)n2)cc1	-14	u	x
COc1ccc(OC)c(CN2CCNc3cc(Nc4ccccc4)ncc3C2)c1	-10	i	x
Cc1cc(O)c2ccccc2c1O	-28*	x	u
CC(=O)Nc1cccc(-c2ccc3c(n2)CN(Cc2ccccc2)C(=O)CO3)c1	-19	i	x
CSc1ccc(-c2cccc(CN3CCC(N[S+](=O)([O-])c4ccc(C)cc4)CC3)c2)cc1	14	x	x
c1ccc(Nc2cc3c(cn2)NCCN(Cc2ccc4[nH]ccc4c2)C3)cc1	-30*	32µM*	-10%
Cc1ccc(CN(Cc2ccco2)c2cnc(S(C)(=O)=O)nc2C(=O)Nc2ccc(Br)cc2)o1	-27*	u	-11%
CCc1cccc(NC(=O)c2cc(-c3ccc[nH]3)n[nH]2)c1	-30*	i	9.2µM*
CCOC(=O)c1cccc(NC(=O)CCCn2nc(C)c3c(C)n(-c4ccccc4)nc3c2=O)c1	-100*	i	8%
COCC(=O)Nc1cccc(-c2nc3cccnc3s2)c1	-27*	u	u
O=C(Nc1ccc(N2CCC(N3CCCCC3)CC2)c(C(=O)O)c1)c1ccc(Br)cc1	-29*	u	u
CCOC(=O)c1c(C)c(-c2ccccc2)n(CC(=O)NCCN2CCCCC2CC)c1C (configuration not stated)	x	i	x
COc1ccc(-n2c(=O)c3c(n2Cc2ccccc2)CN(Cc2ccc(F)cc2)CC3)cc1	4	i	x
O=C(NCc1ccc2c(c1)OCO2)C1CCN(C(=O)c2ccc(-c3cccs3)cc2)CC1	-11	x	x
O=C(O)CCCC(=O)N1CCN2C(=O)c3cc(Br)ccc3NC(=O)[C@@H]2C1	15	i	x
COc1cc2c(cc1OC)C(C[C@H]1CN(C(=O)c3ccccc3)CC[C@H]1CC(=O)O)=NCC2	8	i	x
Cn1ncc2c(C(=O)NCc3ccc(F)c(F)c3)cc(C(C)(C)C)nc21	3	x	x
CC(C)NC(=O)C1CCN(c2nc3ccccc3nc2C(F)(F)F)CC1	-35*	i	23%
COc1ccc(-c2c(C(=O)NCc3ccccc3F)nc3sccn23)cc1	-4	x	x
COc1ccc(NC(=O)Cn2nnc(C(=O)Nc3ccc(C)c(F)c3)c2N)cc1Cl	21	i	x
